# Experimental data reported in PubChem BioAssay.
# Calls of active or inactive are those of the source. Rule as the data show it, unless noted: active = inhibition above about 80%; inactive = the rest.
# Experiments:
# [1] = LFS_MB_P medulloblastoma growth inhibition, cell-based, chromothripsis tumors, cisplatin or BGB combos (AID 1671449); conditions: LFS_MB_P medulloblastoma cells;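 also: cells exposed for 96 hours; 0% = vehicle DMSO and 100% = killing by high DMSO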
# [2] = HDN33 neuroblastoma growth inhibition, cell-based, chromothripsis tumors, cisplatin or BGB combos (AID 1671450); conditions: HDN33 neuroblastoma cells, stronger effect = higher value;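 also: cells exposed to compound for four days; 0% = vehicle DMSO and 100% = cell killing by high DMSO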
# [3] = ICB984 medulloblastoma cell growth inhibition, synergistic combos for chromothripsis tumors, cisplatin or BGB combos (AID 1671451; call rule not given here;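 also: cells exposed for 96 hours before readout; 0% = vehicle DMSO and 100% = killing by high DMSO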); conditions: ICB984 medulloblastoma cells, drug combinations, stronger effect = higher value
# [4] = LFS_MB_1R medulloblastoma cell growth inhibition, synergistic combos for chromothripsis tumors, cisplatin or BGB combos (AID 1671452); conditions: LFS_MB_1R medulloblastoma cells, stronger effect = higher value;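 also: cells exposed for 96 hours before readout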
# [5] = HTB85 osteosarcoma cell growth inhibition, synergistic combos for chromothripsis tumors, BGB or cisplatin IC20 combos (AID 1671453); conditions: HTB85 osteosarcoma cells, drug combinations, stronger effect = higher value;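 also: cells exposed for 96 hours before readout; 0% = vehicle DMSO and 100% = high DMSO killing control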
# [6] = CRL2098 osteosarcoma cell growth inhibition, synergistic combos for chromothripsis tumors, BGB or cisplatin IC20 combos (AID 1671454); conditions: CRL2098 osteosarcoma cells, drug combinations, stronger effect = higher value;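 also: cells exposed for 96 h before readout; 0% = vehicle DMSO and 100% = killing by high DMSO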
# [7] = HD-MB03 medulloblastoma cell growth inhibition, synergistic combos for chromothripsis tumors, BGB or cisplatin IC20 combos (AID 1671455; in the data active = inhibition above about 83%;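 also: 0% = vehicle DMSO and 100% = high DMSO as cytotoxic control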); conditions: HD-MB03 medulloblastoma cells, stronger effect = higher value
# [8] = UWB1.289 ovarian carcinoma cell growth inhibition, synergistic combos for chromothripsis tumors, BGB or cisplatin combos (AID 1671456); conditions: UWB1.289 ovarian carcinoma cells, stronger effect = higher value;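 also: cells exposed to compound for four days; 0% = vehicle DMSO and 100% = killing by high DMSO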
# [9] = LFS_MB_2R medulloblastoma cell growth inhibition, synergistic combos for chromothripsis tumors, cisplatin combos (AID 1671457); conditions: LFS_MB_2R medulloblastoma cells, stronger effect = higher value;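 also: cells exposed to compound for four days before readout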
# [10] = MDA-MB-436 breast carcinoma cell growth inhibition, synergistic combos for chromothripsis tumors, BGB or cisplatin combos (AID 1671458; call rule not given here;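 also: cells exposed for 96 hours; 0% = vehicle DMSO and 100% = killing by high DMSO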); conditions: MDA-MB-436 breast carcinoma growth inhibition, drug combinations, stronger effect = higher value
# [11] = UWB1.289_BRCA1 ovarian cancer growth, cell-based, BGB or cisplatin combinations (AID 1671459); conditions: UWB1.289 BRCA1 ovarian carcinoma, drug combinations, stronger effect = higher value
# [12] = human astrocyte viability loss, single and combined drugs, cytotoxicity control for chromothriptic childhood tumor combination screen, cell-based, BGB or cisplatin IC20 combos (AID 1671460); conditions: Human astrocytes, drug combinations, stronger effect = higher value;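 also: cells exposed to compounds for 96 hours before viability readout; 0% = vehicle and 100% = killing control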
# [13] = growth inhibition of BT084 medulloblastoma cells, cell-based, ICGC_MB145, cisplatin and BGB IC40 combos (AID 1671461); conditions: drug combinations, stronger effect = higher value;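 also: cells exposed to drugs for 96 hours; 0% = vehicle DMSO and 100% = high DMSO full killing control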
# [14] = growth inhibition of RCMB18 medulloblastoma cells, cell-based, cisplatin and BGB IC40 combos (AID 1671462); conditions: stronger effect = higher value;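 also: cells exposed to compound for four days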
# [15] = growth inhibition of CRL1545 osteosarcoma cells, cell-based, cisplatin and BGB IC20 combos (AID 1671464); conditions: stronger effect = higher value;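 also: cells exposed to compound for 96 hours before readout; 0% = vehicle DMSO and 100% = high DMSO killing control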
# [16] = measured here: combination with BGB IC40, at 0.05 µM
# [17] = measured here: with BGB IC20 combination, at 0.5 µM
# [18] = measured here: with cisplatin IC20 combination, at 0.5 µM
# [19] = measured here: combination with cisplatin, at 0.5 µM
# [20] = measured here: combination with cisplatin, at 5 µM
smiles,measurement,setting,value
CC(C)(O)[C@H]1CC[C@@](C)(C2[C@@H](O)C[C@@]3(C)[C@@H]4C[C@H](O)C5C(C)(C)[C@@H](O)CCC56CC46CC[C@]23C)O1 (stereo partly drawn),inhibition,"[1]; at 0.5 µM, stronger effect = higher value",-20.9% (inactive)
same,inhibition,"[1]; measured here: combination with BGB IC20, at 0.005 µM",-17.4%
same,inhibition,"[1]; measured here: combination with BGB IC40, at 0.005 µM",78.4%
same,inhibition,[1]; [16],-19.9%
same,inhibition,"[1]; measured here: combination with cisplatin, at 0.5 µM, stronger effect = higher value",-28%
same,inhibition,"[1]; measured here: combination with cisplatin, at 5 µM, stronger effect = higher value",-7.56%
same,inhibition,"[2]; BGB combo, at 5 µM",-24.9%
same,inhibition,[2]; at 0.5 µM,2.8% (inactive)
same,inhibition,"[2]; cisplatin combo, at 5 µM",-13.8%
same,inhibition,[2]; [17],-6.04%
same,inhibition,[2]; [18],14.5%
same,inhibition,"[2]; single agent, at 5 µM",-12.8%
same,inhibition,"[3]; BGB IC20 combo, at 0.005 µM",-5.6%
same,inhibition,"[3]; BGB IC40 combo, at 0.005 µM",-12.2%
same,inhibition,"[3]; BGB IC40 combo, at 0.05 µM",-16.5%
same,inhibition,[3]; at 0.5 µM,-16.2% (inactive)
same,inhibition,"[3]; cisplatin combo, at 0.05 µM",-22.4%
same,inhibition,"[3]; cisplatin combo, at 0.5 µM",-30.1%
same,inhibition,"[3]; cisplatin combo, at 5 µM",-15.7%
same,inhibition,"[3]; measured here: 5 uM single agent, at 5 µM",-12.4%
same,inhibition,[4]; at 0.5 µM,-15.4% (inactive)
same,inhibition,[4]; [16],-5.25%
same,inhibition,[4]; [19],-36.6%
same,inhibition,[4]; [20],-6.73%
same,inhibition,[5]; at 0.5 µM,-5.42% (inactive)
same,inhibition,"[5]; measured here: with BGB IC20, at 0.5 µM",4.96%
same,inhibition,"[5]; measured here: with BGB IC20, at 5 µM",-8.72%
same,inhibition,"[5]; measured here: with cisplatin IC20, at 0.5 µM",-17.2%
same,inhibition,"[5]; measured here: with cisplatin IC20, at 5 µM",-11.8%
same,inhibition,"[5]; single agent, at 5 µM",5.09%
same,inhibition,[6]; at 0.5 µM,-14.8% (inactive)
same,inhibition,"[6]; measured here: combination with BGB at IC20, at 0.5 µM",-24.4%
same,inhibition,"[6]; measured here: combination with cisplatin at IC20, at 0.5 µM",-18.8%
same,inhibition,[7]; at 0.5 µM,-9.5% (inactive)
same,inhibition,"[7]; measured here: combo with BGB at IC20, at 0.5 µM",-9.93%
same,inhibition,"[7]; measured here: combo with cisplatin at IC20, at 0.5 µM",-11.4%
same,inhibition,[8]; at 0.5 µM,0.78% (inactive)
same,inhibition,"[8]; measured here: inhibition with BGB combination, at 0.05 µM",-14.1%
same,inhibition,"[8]; measured here: inhibition with cisplatin combination, at 0.05 µM",-5.37%
same,inhibition,[9]; at 0.5 µM,-6.35% (inactive)
same,inhibition,[9]; [19],-24.6%
same,inhibition,[9]; [20],-28.9%
same,inhibition,[10]; at 0.5 µM,-12% (inactive)
same,inhibition,"[10]; measured here: BGB combination, at 0.5 µM",-4.92%
same,inhibition,"[10]; measured here: BGB combination, at 5 µM",-19.3%
same,inhibition,"[10]; measured here: cisplatin combination, at 0.5 µM",-27.4%
same,inhibition,"[10]; measured here: cisplatin combination, at 5 µM",-20.3%
same,inhibition,"[11]; BGB combination, concentration series, at 5 µM",9.93%
same,inhibition,[11]; at 0.5 µM,-4.21% (inactive)
same,inhibition,"[11]; cisplatin combination, concentration series, at 5 µM",7.75%
same,inhibition,[12]; at 0.5 µM,0.26% (inactive)
same,inhibition,"[12]; measured here: combo with BGB IC20, at 0.5 µM",10.1%
same,inhibition,"[12]; measured here: combo with cisplatin IC20, at 0.5 µM",-8.09%
same,inhibition,[13]; at 0.5 µM,-8.31% (inactive)
same,inhibition,"[13]; cisplatin combination, at 0.5 µM",-3.58%
same,inhibition,"[13]; cisplatin combination, at 5 µM",-121%
same,inhibition,"[13]; measured here: BGB IC40 combination 0.05 uM, at 0.05 µM",-25.1%
same,inhibition,"[13]; single agent, at 5 µM",-6.41%
same,inhibition,[14]; at 0.5 µM,-30.6% (inactive)
same,inhibition,"[14]; cisplatin combo, at 5 µM",-6.31%
same,inhibition,"[14]; measured here: BGB IC40 combination, at 0.05 µM",-14.5%
same,inhibition,[14]; [19],-79%
same,inhibition,"[14]; single agent, at 5 µM",-0.285%
same,inhibition,[15]; at 0.5 µM,8.92% (inactive)
same,inhibition,[15]; [17],-5.47%
same,inhibition,[15]; [18],14.8%
same,inhibition,"[15]; single agent, at 0.05 µM",-11.3%
same,inhibition,"[15]; single agent, at 5 µM",-13%
